This is an account of results in PubChem BioAssay AID1240 (Sanford-Burnham Center for Chemical Genomics, 2008).

In all, about 50,000 compounds went through this assay and about 800 (1.6%) showed an effect of 50% or more. This is one part of a sample in which strong results are shown more often than they occur.

The target in the assay is Bcl-2-like protein 10 (Homo sapiens) (UniProt Q9HD36). Description: Phenotype converters, Bcl-B/TR3 peptide binding displacement, primary biochemical FP (AID 1240).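 Also: 0% = Bcl-B with tracer peptide and DMSO and 100% = tracer peptide lacking Bcl-B.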 The conditions noted are these: GST-Bcl-B / FITC-TR3 peptide fluorescence polarization; stronger effect = higher value; compound at 3.75 mg/L.
Sequence of Bcl-2-like protein 10 (Homo sapiens) (Q9HD36 whole entry, looked up): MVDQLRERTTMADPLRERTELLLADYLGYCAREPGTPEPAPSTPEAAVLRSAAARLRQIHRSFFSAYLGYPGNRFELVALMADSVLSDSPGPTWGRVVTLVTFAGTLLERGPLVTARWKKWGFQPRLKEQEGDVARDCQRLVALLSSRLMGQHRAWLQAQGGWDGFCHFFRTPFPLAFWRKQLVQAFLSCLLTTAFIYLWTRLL
Turning to `O=C1/C(=C\c2cccc(Br)c2)SC(=S)N1c1cccc(C(F)(F)F)c1`, the displacement was 18.2%.
For `NC1=NC(=O)/C(=C\c2ccc(-c3ccc([N+](=O)[O-])cc3)o2)S1` the value was 3.2%; for `CCc1nn2c(N)c(C=C3C=CC(=O)C=C3)c(=O)nc2s1`, 1.9%; for `O=C(/C=C/c1ccccc1)Nc1ccc(-c2nc3ccccc3o2)c(O)c1`, 127%.
The same measure for `Cc1ccc(S(=O)(=O)/N=C(/NC(=S)N2CCOCC2)c2ccccc2)cc1`: -5.4%.
As to `O=c1oc2cc([N+](=O)[O-])ccc2nc1/C=C(\O)c1cccc(Br)c1`, the displacement is 3%.
For `Cn1c(=O)cc2c3c(c(Oc4ccccc4)ccc31)C(=O)c1ccccc1-2` the value was 108%; for `CCOc1ccc(N2C(=O)NC(=O)/C(=C/c3cc(Br)c(OCC)c(OC)c3)C2=O)cc1`, -6.7%; for `CC(C)C1=NN2C(=N)/C(=C/c3cc(Cl)ccc3OCc3ccccc3)C(=O)N=C2S1`, -7.4%.
For `O=C(Nc1ccc(-c2nc3ncccc3o2)cc1)c1ccc(-c2ccc(Br)cc2)o1` the value was 88.1%.
The same measure for `O=C1N=C(N2CCOCC2)S/C1=C/c1ccc(Cl)cc1`: -0.1%; for `Cc1ccc(S(=O)(=O)N2CCN(C(=O)COc3ccc(Cl)cc3)CC2)cc1`: -15.1%; for `CCC(=O)Nc1ccc(O)c(-c2nc3cc(C)c(C)cc3o2)c1`: -7%.
With `COc1ccc(NC(=O)CCN2C(=O)/C(=C/c3ccc(F)cc3)SC2=S)cc1`, the displacement is 12.3%.
The same measure for `COc1ccc(CNC(=O)c2c(-c3c(Cl)cccc3Cl)noc2C)cc1`: 0.9%.
Regarding `COc1ccc(/C=C2\SC(=Nc3ccc(O)cc3)NC2=O)cc1OC`, the displacement stood at -6.3%.
For `Brc1ccc(CN2CCN(C3CCN(Cc4ccccc4)CC3)CC2)cc1` the value was -15.5%; for `O=C(NC1CCCCC1)c1ccc([N+](=O)[O-])cc1`, 0.7%; for `CCCOc1ccc(C=C2C(=O)N(C)C(=O)N(C)C2=O)cc1OC`, 1.3%.
For `O=C(NCc1cccnc1)c1cccc(S(=O)(=O)N2CCCCC2)c1` the value was 2.2%; for `O=C(Nc1ccc(Cl)cc1)Nc1ccc([N+](=O)[O-])cc1Br`, 3.9%.
Turning to `CCOc1ccc(/C=C2/NC(=S)NC2=O)cc1`, the displacement is 10.8%.
With `C=CCOc1ccc(/C=C2/C(=O)NC(=O)N(c3cccc(C)c3)C2=O)cc1OCC`, the displacement amounted to 126%.
The same measure for `N#C/C(=C\c1ccc(-c2ccc(Cl)cc2)o1)c1ccc(Cl)cc1`: 123%.
Regarding `CCOc1ccc(C(=O)Nc2ccc([N+](=O)[O-])cc2)cc1Cl`, the displacement was -9.7%.
For `CCNC(=O)/C=C/c1cn(-c2ccccc2)nc1-c1ccccc1` the value was 9.4%; for `O=C(NCc1ccccn1)C(=O)Nc1ccccc1F`, -20.9%; for `O=[N+]([O-])c1ccc(/C=N/c2nc3c(s2)CCCC3)cc1`, 6.6%.
For `CC(C)C(=O)Nc1cc(C(F)(F)F)cc(C(F)(F)F)c1` the value was -2.9%; for `O=C(Oc1cccc(-c2cnc3ccccc3n2)c1)c1cccc(S(=O)(=O)N2CCOCC2)c1`, 225%.
For `O=C(O)CCCCCN1C(=O)C(O)=C(C(=O)/C=C/c2ccccc2)C1c1ccc([N+](=O)[O-])cc1` (configuration not stated) the value was -4.6%.
As for `O=C(NCCCc1ccccc1)c1ccccc1`, the displacement is -1.3%.
With `CCOC(=O)C1=C(C)N=c2s/c(=C\c3ccc(Br)o3)c(=O)n2C1c1cccc(OC)c1` (configuration not stated), the displacement was 10.7%.
For the molecule `COc1ccc(N)cc1-n1c(C)ccc1C`, the displacement amounted to 42.5%.
The same measure for `CCOC(=O)COc1ccc(/C=C2\C(=O)NC(=O)N(c3ccc(OC)cc3)C2=O)cc1OC`: 0.6%; for `COC(=O)C1=C(C(=O)OC)SC(=C2C(=S)C(C)(C)N(C(=O)c3cccc(F)c3)c3ccc(OC)cc32)S1`: -7.9%; for `Cc1ccc(C=C2C(=O)NC(=O)N(c3cccc(Cl)c3)C2=O)s1`: 87.1%.
For `O=C1CCCCC1Oc1ccc2c(-c3ccccc3)cc(=O)oc2c1` (configuration not stated) the value was -9.6%; for `COc1cccc(C2C(C(=O)Nc3ccccc3)=C(C)N=c3s/c(=C\c4ccncc4)c(=O)n32)c1` (configuration not stated), 9.6%.
The same measure for `CCOC(=O)c1c(NC(=O)COc2cc(Cl)ccc2Cl)sc(C)c1C`: -8%; for `CN(C)c1ccc(/C=C/C(=O)c2ccc3c(c2)OCCO3)cc1`: -18.8%; for `COc1ccccc1NC(=O)C1=C(C)NC(=S)NC1c1ccccc1OC` (configuration not stated): 6%.
With `COc1ccccc1C(=O)Nc1nnc(C(C)(C)C)s1`, the displacement was -11.4%.
The same measure for `CSc1nc(-c2ccccc2)nc2[nH]c(-c3ccccc3)cc(=O)c12`: 44.4%; for `CCOc1ccc(C(=O)Nc2ccc(O)c(-c3nc4ccccc4s3)c2)cc1Cl`: 6.3%.
For `CC(=O)c1ccc(NC(=O)c2ccoc2C)cc1` the value was 94%.
For `N#C/C(=C\c1ccc(Sc2ccccc2)o1)c1ccccc1` the value was -14.9%.
As for `O=C1NC(=Nc2ccc(O)cc2)S/C1=C\c1ccc(Cl)cc1`, the displacement amounted to 0.3%.
For `COc1ccc(N2C(=O)NC(=O)/C(=C/c3ccc(-c4cccc([N+](=O)[O-])c4)o3)C2=O)cc1` the value was -12.5%; for `COc1ccc(CN=Cc2c(O)n(-c3ccc(Cl)cc3)c(=O)[nH]c2=O)cc1`, -6.6%.
On to `CC(C)CC(NC(=O)c1ccccc1)C(=O)OCC(=O)N1c2ccccc2Sc2ccccc21` (configuration not stated), for which the displacement is 9.1%.
The same measure for `Cc1ccc(SCCNC(=O)CN(c2ccc(C)cc2)S(C)(=O)=O)cc1`: -13.4%.
`Nc1c(C(=O)c2ccc(Cl)cc2)sc2nc(-c3ccccc3)ccc12`: the displacement amounted to -3.6%.
The same measure for `O=c1c2c(nc3cc(-c4ccc(Br)cc4)[nH]n13)CCS2`: -9.1%.
On to `Cn1c(=O)c(-c2ccccc2N)nc2ccccc21`, for which the displacement is -5.4%.
For `COc1ccc(/C=C/C(=O)NC(=S)Nc2ccc(I)cc2)cc1` the value was 14.3%; for `O=C(C1=C(O)C(=O)N(c2nncs2)C1c1ccc(F)cc1)c1cccs1` (configuration not stated), 109%.
For `Brc1ccc2nc(N3CCNCC3)nc(-c3ccccc3)c2c1`, the displacement is -8.1%.
The same measure for `Cc1ccc(N2C(=O)c3ccc(C(=O)O)cc3C2=O)nc1`: -10.6%.
Consider `O=C(C1=C(O)C(=O)N(c2nncs2)C1c1cccc([N+](=O)[O-])c1)c1cccs1` (configuration not stated), for which the displacement stood at 7.1%.
For the molecule `O=C(O)CCCCCN1C(=O)C(O)=C(C(=O)/C=C/c2ccccc2)C1c1ccccc1F` (configuration not stated), the displacement was found to be 1.5%.
The same measure for `Cc1cccc(-c2nc3ccccc3[nH]2)c1`: 10.9%; for `COc1cccc(-n2c(O)c(C(c3ccccn3)c3c(O)n(-c4cccc(OC)c4)c(=O)[nH]c3=O)c(=O)[nH]c2=O)c1`: 67.7%; for `Cc1cc(Cl)ccc1NC(=O)Cc1ccccc1`: -10%.
Consider `O=C(/C=C/c1ccc(S(=O)(=O)Nc2ccccc2)cc1)C1C(=O)c2ccccc2C1=O`, for which the displacement is 31.1%.
For `Cc1cccc(NC(=O)/C(C#N)=C/c2cn(CC(=O)Nc3ccccc3)c3ccccc23)c1C` the value was -60.5%; for `COc1cc(/C=C2\SC(=S)N(CC(=O)N3CCCc4ccccc43)C2=O)cc(OC)c1OC`, 91.5%.
For `C=CCc1ccccc1OCCn1cc(C=C2C(=O)NC(=S)NC2=O)c2ccccc21` the value was 53.6%.
For `O=C(CCCN1C(=O)/C(=C/c2ccccc2)SC1=S)Nc1ccccc1C(=O)O` the value was 2%; for `O=C(c1ccc(N2CCN(C(=O)c3ccc(F)cc3)CC2)cc1)c1cccc(F)c1`, -6.4%.
Take `COc1ccc(NC(=O)CSCCc2ccccn2)c([N+](=O)[O-])c1`: the displacement is 10.5%.
The same measure for `COC(=O)C(NS(=O)(=O)c1ccccc1)C(C)C` (configuration not stated): -12%.
The same measure for `N/C(=N/c1nc2ccccc2o1)NC(=O)c1sc2ccccc2c1Cl`: 51.6%; for `Cc1cc(/C=N/NC(=O)c2ccccn2)c(C)n1-c1cccc(Cl)c1`: -15.5%; for `COc1cc(C(=O)N2CCN(C)CC2)c([N+](=O)[O-])cc1OC`: -0.1%.
For `CC1=C(C(=O)Nc2ccc(C)cc2)C(c2ccccc2Br)NC(=S)N1` (configuration not stated) the value was 84.9%; for `CCOc1ccccc1NC(=O)CN1C(=O)/C(=C\c2cc(OC)c(OC)c(OC)c2)SC1=S`, 36.8%; for `CCOC(=O)c1cccc(NC(=O)COc2ccc([N+](=O)[O-])cc2)c1`, 8.1%.
Turning to `COC(=O)c1ccc(-n2c(C)cc(/C=C3\C(=O)NC(=O)N(c4ccc(OC)cc4)C3=O)c2C)cc1`, the displacement stood at 115%.
For `COc1cc(/C=C2\SC(=S)N(c3ccc(F)cc3)C2=O)cc(OC)c1OC` the value was 3.3%; for `CC(NC(=O)c1ccc(F)cc1)C1CC1` (configuration not stated), 4.6%.
The same measure for `O=C(O)CCCC(=O)OCc1ccco1`: 31.3%; for `CC(=O)NC1=NC(=O)/C(=C\c2cn(C)c3ccccc23)S1`: 123%; for `COc1ccc(CN2CCN(Cc3cc(Br)ccc3O)CC2)c(OC)c1`: 1.4%.
For `C=CCN1C(=O)/C(=C\c2ccc(-c3ccc(F)c(Cl)c3)o2)SC1=S` the value was 39.4%; for `O=C1NC(=Nc2ccc(F)cc2)S/C1=C\c1ccco1`, 32.8%; for `N#C/C(=C\c1ccco1)c1nc(-c2ccccc2)cs1`, 58.3%.
On to `O=C(c1cccc([N+](=O)[O-])c1)c1ccc2c(c1)C(=O)N(c1ccccc1C(=O)O)C2=O`, for which the displacement turned out to be -2.7%.
The same measure for `COc1ccccc1/C=C/C(=O)c1ccc(F)cc1`: -0.2%.
Turning to `COc1cccc(C2NC(=O)NC(C)=C2C(=O)Nc2ccccc2C)c1` (configuration not stated), the displacement stood at 4.3%.
Turning to `COC(=O)c1c(C)oc2ccc(OC(=O)c3ccc(OC)c(OC)c3)cc12`, the displacement was 10.8%.
For `Cc1ccc(NCC(=O)N/N=C\c2ccc(OCc3ccccc3)cc2)cc1` the value was 6.5%; for `COc1ccc(/C=c2\sc3nc(-c4ccccc4)nn3c2=O)cc1`, 77.5%; for `O=C(CSc1nc(-c2ccccc2)c(-c2ccccc2)o1)Nc1nccs1`, 106%.
For the molecule `O=C(Nc1ccc2nn(-c3ccc(Cl)cc3)nc2c1)c1ccccc1I`, the displacement was found to be 7.4%.
For `O=c1/c(=C/c2ccc(Sc3ccccc3)o2)sc2nc3ccccc3n12`, the displacement was 48.5%.
For `COC(=O)c1ccc(C(=O)OC)c(NC(=O)/C=C/c2ccccc2)c1` the value was 8.7%; for `O=C(O)c1c(F)c(F)c(F)c(F)c1-c1ccc(Cl)cc1`, 11.8%; for `Cc1cc(NC(=O)c2cccc(F)c2)ccc1NC(=O)c1ccccc1`, -3.3%.
The same measure for `c1cc2c(cc1NC1CCCCC1)OCO2`: 130%; for `COc1cc(/C=C2\SC(=S)N(NC(=O)c3ccccc3Br)C2=O)ccc1O`: -21.3%.
The same measure for `COc1cc([N+](=O)[O-])ccc1-c1ccc(/C=C2\C(=O)NC(=S)N(c3ccc(Cl)cc3)C2=O)o1`: 16.2%.
